# This is a sample that favours compounds with a hit; in the whole collection about 3.8% have one here.
# Mdm2 MdmX PPI: inhibitors of human Mdm2/MdmX interaction. inhibition, % at 8 µM. 3% of 330,000 active. SaOS-2 split-luciferase Mdm2/MdmX complementation, luminescence;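 active = inhibition of at least 50% at 8 µM in the primary screen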
# Gli-Sufu block: blocks Gli-Sufu signaling in a luciferase reporter; Sufu-KO-LIGHT fibroblasts, Gli luciferase reporter luminescence; inhibition, % at 5 µM; 0.74% of 340,000 active; AID 588413;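 active = inhibition above about 55%, limit read from the data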;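 also: 0% = DMSO-treated cells and 100% = wells with medium but no cells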
# Jurkat NFkB inh: lowers PMA/ionomycin-induced NF-kB signal in Jurkat cells; PMA/ionomycin-induced NF-kB luciferase reporter, luminescence; inhibition, % at 4 µM; 0.53% of 330,000 active; AID 435003; in the data active = inhibition above about 50%
# Shn3 3UTR inh: Schnurri-3 reporter inhibition in Clone20 osteoblasts. Clone20 osteoblast Shn3 3'UTR firefly luciferase, 24 h. inhibition, % at 12.5 µM. 0.52% of 360,000 active;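 active = mean inhibition of at least 75% with every replicate also reaching 75%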;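 also: 0% = median of neutral control wells and 100% = pilot-screen positive control compound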
# 697 NFkB inh: lowers PMA/ionomycin-induced NF-kB signal in 697 B cells; 697 B-cell NF-kB luciferase reporter, 16 h; AID 435022; inhibition, % at 4 µM; 0.33% of 330,000 active; in the data active = inhibition above about 35%
# Mdm2 MdmX conf: human Mdm2/MdmX binding inhibition, confirmed | luminescent assay | shares compounds with Mdm2 MdmX PPI | 55% of 10,000 active | inhibition, % at 8 µM; in the data active = inhibition above about 40%
# Full FLuc ctr: counter-screen for Mdm2/MdmX inhibitors: full-length luciferase | shares compounds with Mdm2 MdmX PPI | SaOS-2 full-length luciferase counterscreen, luminescence | inhibition, % at 8 µM | 77% of 6,200 active | AID 504607;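 active = mean inhibition at 8 µM reaching about 37%, which flags the compound as non-specific, limit read from the data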;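 also: p53-null SaOS-2 cells with luciferase driven by a doxycycline-inducible promoter; compound on cells about two nights before reading with doxycycline added after day one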
# Gli-Sufu confirm: confirmation of Gli-SUFU pathway antagonists. shares compounds with Gli-Sufu block. 40% of 2,500 active. AID 602428. Sufu-KO-LIGHT cells, Gli luciferase reporter, luminescence. inhibition, % at 5 µM;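 active = mean inhibition at 5 µM reaching about 45%, limit read from the data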;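 also: plate controls were DMSO-treated cells for no effect and wells lacking cells for full effect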
# SufuKO cytotox: cytotoxic in Gli-SUFU antagonist counter-screen | shares compounds with Gli-Sufu block | cytotoxicity, % at 5 µM | 32% of 2,500 active | Sufu-KO-LIGHT cells cytotoxicity, ATP luminescence;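 active = mean cytotoxicity at 5 µM above about 25%, limit read from the data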;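 also: cells exposed to compound overnight for roughly 16 to 18 hours; plate controls were DMSO wells with cells for no effect and medium without cells for full effect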
# Wnt3a counter: inhibits Wnt3a reporter, counter-screen for Gli-SUFU antagonists | shares compounds with Gli-Sufu block | Wnt-LIGHT cells, Wnt3a-driven luciferase reporter, luminescence | inhibition, % at 6.25 µM | 20% of 2,500 active;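 active = mean inhibition above about 25%, limit read from the data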
# * = called active by the depositor; ? = inconclusive; · = no result shown.
SMILES,Mdm2 MdmX PPI,Gli-Sufu block,Jurkat NFkB inh,Shn3 3UTR inh,697 NFkB inh,Mdm2 MdmX conf,others
CCC(=O)N1CCN(c2nc3ccccc3s2)CC1,-26.5,0.9,-54.0,-41.7,-76.5,·,
CN(Cc1ccc(OC(F)F)cc1)C(=O)/C=C/c1ccc(S(=O)(=O)N2CCOCC2)cc1,14.6,3.8,19.7,51.7,-3.8,·,
Cc1ccc(N(CC(=O)Nc2cccc(Cl)c2C)S(C)(=O)=O)cc1,5.4,-10.9,-5.9,6.1,5.2,·,
Cc1oc(-c2cccc3ccccc23)nc1CN1CCN(c2ncnc3ccccc23)CC1,15.2,13.6,13.9,31.5,-25.4,·,
O=c1[nH]c(=O)n(Cc2ccco2)c2c1C(C(F)(F)F)(C(F)(F)F)N=C(c1ccc(F)cc1)N2,65.4*,51.2,23.6,13.1,-19.4,83.9*,Full FLuc ctr=58.0*;Gli-Sufu confirm=64.7*;SufuKO cytotox=15.7;Wnt3a counter=62.2*
CC(/C=N\Nc1nnc2c(n1)[nH]c1c(C)cccc12)=C\c1ccco1,90.8*,14.8,-9.3,6.6,-17.4,40.4*,Full FLuc ctr=57.2*
CCOc1ccc(N2C(=O)C3C(c4ccccc4F)NN(C(=O)c4ccc(C)cc4)C3C2=O)cc1 (stereo not given),6.0,-3.4,9.4,5.8,18.0,·,
O=C(NCCOc1ccccc1)c1cccc2c1C(=O)c1ccc(Cl)cc1S2(=O)=O,15.8,-5.9,-4.4,-11.3,10.9,·,
CCOC(=O)C1(C(N)=O)OC1(c1ccc(Cl)cc1)c1ccccc1Cl (stereo not given),·,1.1,·,-32.9,·,·,
Nc1ncnc2c1ncn2[C@@H]1O[C@H](CNC(=O)[C@H](N)Cc2cscn2)[C@@H](O)[C@H]1O,8.2,-9.1,·,-5.4,-5.1,·,
Cc1cc(SC#N)cc(C)c1NC(=O)CCl,58.6*,50.6,21.3,-3.1,-0.1,49.1*,Full FLuc ctr=33.8;Gli-Sufu confirm=46.1*;SufuKO cytotox=50.2*;Wnt3a counter=19.4
CCN(CC)S(=O)(=O)c1cccc(C(=O)N/N=C/c2cccc(O)c2O)c1,59.5*,70.9*,5.5,89.9*,-48.4,65.7*,Full FLuc ctr=38.6*;Gli-Sufu confirm=50.8*;SufuKO cytotox=47.8*;Wnt3a counter=36.3*
COCCn1c(C)cc(C2=NNC(=Nc3ccccc3)SC2)c1C,62.1*,54.1,-36.5,-16.3,-126.2,72.8*,Full FLuc ctr=81.4*;Gli-Sufu confirm=12.4;SufuKO cytotox=40.0*;Wnt3a counter=19.4
Cc1ccc(N=c2c([N+](=O)[O-])nn(-c3ccc4c(c3)OCCO4)n2O)cc1F,79.6*,61.0*,40.1,47.7,7.0,94.8*,Full FLuc ctr=23.7;Gli-Sufu confirm=64.7*;SufuKO cytotox=-1.7;Wnt3a counter=69.8*
O=[N+]([O-])c1cccc(N/N=C/c2cc([N+](=O)[O-])ccc2O)c1,-13.8,-26.1,-2.0,-44.4,-11.5,·,
O=C(CSc1ccc2nnc(CCNC(=O)c3ccccc3)n2n1)NC1CCCC1,3.2,4.5,15.3,-23.6,-24.6,·,
O=C(COC(=O)CN1C(=O)c2ccccc2C1=O)NC1CCCC1,-14.4,7.1,2.3,-7.1,26.7,·,
Cc1cc(C(=O)CN2CCC(C)CC2)c(C)n1-c1ccccc1F,66.4*,70.1*,-58.9,9.6,-48.0,76.2*,Full FLuc ctr=69.7*;Gli-Sufu confirm=76.2*;SufuKO cytotox=33.7*;Wnt3a counter=83.4*
COCCn1c(C)cc(/C=C(\C#N)C(=O)OCC(=O)Nc2ccc(S(N)(=O)=O)cc2)c1C,7.5,-11.3,19.4,-3.4,6.2,·,
CCOc1ccc(NC(=O)C[n+]2ccc(N(C)C)cc2)cc1,22.5,1.8,16.6,-4.3,-9.9,·,
COc1ccc(NS(=O)(=O)N2CCCCC2)cc1,·,-3.4,·,-1.8,·,·,
c1ccc2c(c1)nc(N1CCOCC1)c1ccccc12,17.7,5.8,2.0,-8.5,8.2,·,
COc1ccc(NS(=O)(=O)c2cccc(NC(=O)c3ccc(S(=O)(=O)N4CCCCCC4)cc3)c2)cc1,53.1*,60.8*,46.8,?,-5.0,33.1,Gli-Sufu confirm=63.3*;SufuKO cytotox=17.2;Wnt3a counter=28.3*
COc1ccc(C2=Nn3c(nnc3C3CCCCC3)SC2)cc1OC,48.9,14.0,16.5,18.4,0.4,·,
CN(C)c1ccc(N2C(=NC(=O)COc3ccccc3)SC3CS(=O)(=O)CC32)cc1 (stereo not given),5.5,-0.5,-9.9,-6.6,-62.1,·,
SMILES,Mdm2 MdmX PPI,Gli-Sufu block,Jurkat NFkB inh,Shn3 3UTR inh,697 NFkB inh,Mdm2 MdmX conf,others
O=S(=O)(NCC(Nc1ccc(Cl)cc1)c1ccccc1)c1ccccc1 (stereo not given),16.7,1.4,8.2,24.6,-3.9,·,
O=C(Nc1ccc(Cl)cn1)c1ccccc1[N+](=O)[O-],17.1,-10.8,8.7,-5.9,6.8,·,
Nc1cc(N)c(OCC(F)(F)F)cc1OCC(F)(F)F,77.8*,68.0*,2.8,5.3,-7.4,13.6,Gli-Sufu confirm=22.7;SufuKO cytotox=1.6;Wnt3a counter=23.8
CNCc1cc(Br)c(OCC(=O)Nc2ccccc2OC)c(OC)c1,20.0,0.3,-4.1,18.2,5.3,·,
CCC(CC)C(=O)Nc1nnc(S(=O)(=O)N2c3ccccc3CC2C)s1 (stereo not given),17.8,1.5,2.1,8.8,-0.8,·,
N#C/C(=N\Nc1ccc(Cl)cc1)C(N)=S,64.2*,59.6*,-13.6,11.3,-72.1,64.3*,Full FLuc ctr=43.9*;Gli-Sufu confirm=59.0*;SufuKO cytotox=11.8;Wnt3a counter=31.7*
Cc1ccc2c(c1)CCCN2C(=O)CCc1nc2ccccc2c(=O)[nH]1,53.2*,90.4*,47.8,-2.9,-61.7,59.6*,Full FLuc ctr=49.0*;Gli-Sufu confirm=22.0;SufuKO cytotox=54.6*;Wnt3a counter=-11.7
Cc1ccc(NC(=O)c2cnc(N3CCN(c4ccccn4)CC3)c3ccccc23)c(Br)c1,·,32.9,·,58.8,·,·,
Cc1nn(C)c(C)c1/C=C/C(=O)O,5.5,-2.2,6.6,16.3,-11.5,·,
O=C(CSc1n[nH]c(=O)n1-c1ccccc1)N1CCOCC1,19.5,53.0,1.2,-2.3,4.5,·,Gli-Sufu confirm=22.3;SufuKO cytotox=11.2;Wnt3a counter=14.8
CCOC(=O)c1oc2ccc(S(=O)(=O)n3nc(-c4ccc(Cl)cc4)cc3N)cc2c1C,61.8*,54.4,37.9,46.6,-61.4,54.1*,Full FLuc ctr=56.8*;Gli-Sufu confirm=8.0;SufuKO cytotox=18.5;Wnt3a counter=-10.9
Cn1cc(/C=C(\C#N)C(=O)Nc2ccccc2O)c2ccccc21,16.9,-4.0,-47.5,-67.5,-48.9,·,
Cn1c(/C=C/c2ccc(Br)cc2)c([N+](=O)[O-])c(=O)n(C)c1=O,84.3*,2.6,10.5,6.1,-21.7,52.2*,Full FLuc ctr=23.9
N#CC1=C(N)N2C(=C(C#N)C1c1ccc(Br)cc1)Nc1ccccc12 (stereo not given),96.4*,58.1*,-2.2,·,7.5,95.3*,Full FLuc ctr=53.0*;Gli-Sufu confirm=82.7*;SufuKO cytotox=37.0*;Wnt3a counter=66.6*
CC(C)c1ccc(-c2nc3ccccc3s2)cc1,87.4*,64.2*,45.4,88.0*,-31.5,88.5*,Full FLuc ctr=35.8;Gli-Sufu confirm=82.2*;SufuKO cytotox=72.6*;Wnt3a counter=105.9*

# Compound activity deposited in PubChem by several laboratories.
